Assay outcomes as filed in PubChem BioAssay.
Rows were chosen to be rich in hits. Some 10% of all compounds tested hit in one or more screens of this group.
GLS inhibitor: inhibitors of human glutaminase (GLS); AID 624170; O94925; Potency, µM (titrated, usually from 45.5 µM), for inactives: at the top dose activity change, negative = inhibition, usual class: inhibitors; 410,000 compounds, 0.21% hits; GLS enzymatic activity, qHTS titration; also: % is scaled to controls: 0 for no effect and ±100 for the full control effect
Target sequence (O94925 whole entry, looked up): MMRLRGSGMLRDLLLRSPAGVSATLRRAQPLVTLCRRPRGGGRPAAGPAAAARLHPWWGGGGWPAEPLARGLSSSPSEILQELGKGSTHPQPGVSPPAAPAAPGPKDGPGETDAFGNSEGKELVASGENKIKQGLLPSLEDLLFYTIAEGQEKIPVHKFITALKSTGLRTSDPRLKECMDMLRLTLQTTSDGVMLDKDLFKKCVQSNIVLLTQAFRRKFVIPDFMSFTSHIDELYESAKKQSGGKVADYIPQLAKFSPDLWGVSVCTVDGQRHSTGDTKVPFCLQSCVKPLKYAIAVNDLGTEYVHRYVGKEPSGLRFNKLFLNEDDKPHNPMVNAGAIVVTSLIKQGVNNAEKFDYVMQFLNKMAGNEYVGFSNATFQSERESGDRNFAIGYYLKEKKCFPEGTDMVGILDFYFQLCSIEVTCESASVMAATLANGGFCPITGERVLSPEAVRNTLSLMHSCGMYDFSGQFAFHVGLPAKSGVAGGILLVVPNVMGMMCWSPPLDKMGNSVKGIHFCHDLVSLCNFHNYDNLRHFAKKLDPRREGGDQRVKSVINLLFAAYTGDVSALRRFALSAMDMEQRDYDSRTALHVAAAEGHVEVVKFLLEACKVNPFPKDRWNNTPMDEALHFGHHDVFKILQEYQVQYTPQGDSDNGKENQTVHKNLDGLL
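Compounds were pin-transferred onto hKGA, after which L-glutamine (1 mM solution) and a detection mix of glutamate oxidase, HRP and Amplex Red were added. Initial and 30 min RT fluorescence reads were collected.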
BAZ2B inh: BAZ2B (human) inhibition | Potency, µM (doses to about 114 µM), without a hit: at the top dose activity change, negative = inhibition, hits mostly inhibitors | 360,000 compounds, 4.4% hits | AlphaScreen BAZ2B-H3K14Ac peptide displacement | Q9UIF8; also: % is scaled to controls: 0 for no effect and ±100 for the full control effect; nearly all actives have a fitted effect of over 60% in size
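Compounds, titrated to a top concentration of 110 uM, were incubated 30 min at room temperature with preformed BAZ2B/acetyl-K14 H3 peptide complex (50 nM each). Proximity signal was measured by AlphaScreen after 20 min with beads.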
HP1b binding inh: inhibitors of HP1-beta chromodomain binding to methylated histone tails. P83916. AID 540317. 390,000 compounds, 0.56% hits. AlphaScreen HP1-beta / biotin-H3K9me3 peptide binding. Potency, µM (titrated, usually from 114 µM), inactives show at the top dose activity change, negative = inhibition, most hits filed as inhibitors; also: nearly all actives have a fitted effect of over 70% in size
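Compound inhibition of the preformed complex between 50 nM HP1-beta and 50 nM biotinylated H3K9me3 peptide was read by AlphaScreen. Buffer was PBS pH 7.4 with 0.01% Tween-20. Incubations ran 30 min at room temperature, with 10 ug/mL donor/acceptor beads.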
L3MBTL1 block: L3MBTL1 (human) inhibition | Potency, µM (series often up to 57.1 µM), for the others: at the highest dose activity, negative = inhibition, hits mostly inhibitors | Q9Y468 | AlphaScreen L3MBTL1–H3K9me1 peptide binding | 230,000 compounds, 0.66% hits; also: % is scaled to controls: 0 for no effect and ±100 for the full control effect; nearly all actives have a fitted effect of over 60% in size
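L3MBTL1 50 nM + b-AHA-H3(1-15)K9me1 75 nM, 30 min RT; compound added, 30 min RT; streptavidin donor/Ni-chelate acceptor beads 10 ug/mL each final, 30 min RT dark; AlphaScreen read.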
JMJD2A Tudor: blocks the human JMJD2A Tudor domain | O75164 | AlphaScreen JMJD2A-Tudor / H3K4me3 peptide binding | Potency, µM (series often up to 114 µM), for the others: at the top dose activity change, negative = inhibition, actives largely listed as inhibitors | 390,000 compounds, 4.4% hits; also: % is scaled to controls: 0 for no effect and ±100 for the full control effect; nearly all actives have a fitted effect of over 50% in size
G9a block: inhibitors of human histone lysine methyltransferase G9a. Potency, µM (doses to about 102 µM), inactives show top-dose activity, negative = inhibition, most hits filed as inhibitors. 350,000 compounds, 8.8% hits. Q96KQ7. G9a H3K9 monomethylation, AlphaScreen, 2 h; also: % is scaled to controls: 0 for no effect and ±100 for the full control effect; nearly all actives have a fitted effect of over 75% in size
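Methyltransferase reactions run at room temperature for 2 h (20 nM enzyme, 500 nM biotin-H3K9 peptide, 20 uM SAM) after a 15 min compound preincubation; product detected by AlphaScreen beads and anti-H3K9me1 antibody.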
An asterisk follows results filed as active; u = inconclusive; x = no result shown; [ ] = remark or other dose. Calls follow the shape of the dose curve; as a rule, active = well fitted curve in the direction sought with a large enough effect; inconclusive = small, poorly fitted or top-dose-only effect, or another doubt; inactive = no such curve, though single readings can be large; an effect the other way counts as inactive or inconclusive. Potency is read from the fitted curve at half-maximal effect.

SMILES	GLS inhibitor	BAZ2B inh	HP1b binding inh	L3MBTL1 block	JMJD2A Tudor	G9a block
Cc1cc2oc(=O)cc(C)c2c2occ(-c3ccc(Cl)cc3)c12	-3%	-13%	-1%	x	-21%	10%[59 µM]
O=C(Nc1nnc(C2CC2)s1)C1Cc2ccccc2CN1S(=O)(=O)c1cccs1 (stereo not given)	-1%	-4%	31%	u	-15%	-6%[59 µM]
Clc1cc2cccnc2c2ccccc12	6%	63%	71%	19%	28%	-25%[59 µM]
COc1cc(OC)c(C2=NOC(C(=O)Nc3ccc4c(c3)OCO4)C2)cc1Cl (stereo not given)	-7%	-31%	-8%	1%	-29%	40µM*
CCCCN(CC)CCNc1ncnc2onc(-c3ccc(Cl)cc3)c12	0%	-18%	27%	x	-12%	3%[59 µM]
COc1ccc(C2=NN(C(=O)CCC(=O)O)C(c3ccc([N+](=O)[O-])cc3)C2)cc1 (stereo not given)	0%	-2%	13%	10%	-12%	40µM*
COc1ccc(OC)c(NC(=O)CSc2nccn2-c2cc(C)cc(C)c2)c1	-1%	13µM*	u	x	10µM*	16µM*
Cc1cc(Cl)cc(C)c1OCCCCN1CCOCC1	-1%	10%	39%	7%	-15%	u
CCOC(=O)c1c(C)oc2nc(C)nc(N3CCN(c4cccc(C(F)(F)F)c4)CC3)c12	-2%	-33%[57.1 µM]	21%	x	-8%	u
CCOc1ccc2[nH]c(=O)c(=O)[nH]c2c1	-1%	-6%	21%	x	5%	-30%[12.7 µM]
COCC(=O)OCC(=O)N1N=C(c2ccc(Cl)cc2)CC1c1ccco1 (stereo not given)	-5%	u	-8%	-16%	-31%	u
Cc1cc(C(=O)NNC(=O)c2ccc(Cl)cc2)c2ccccc2n1	-10%	-5%	34%	-6%	-6%	27%[12.7 µM]
Cc1cccc(N2CCN(C(=O)C3CCN(c4ncnc5c4nc4n5CCCCC4)CC3)CC2C)c1 (stereo not given)	43%	35µM*	7%	x	-30%	-32%
COc1cc(CN2CCN(c3ncccn3)CC2)cc(OC)c1	8%	1%	25%	6%	-11%	x
Cc1nn(C)c(C)c1NC(=O)COc1ccc(Cl)cc1	-5%	-4%	66%	-1%	-15%	-15%[12.7 µM]
COc1ccccc1NC(=O)CSc1nc(N)c(C#N)cc1C#N	0%	u	18%	6%	-8%	50µM*
Cc1cc(/C=N/n2cnnc2)c(C)n1-c1ccc(Cl)cc1	7%	-39%	-9%	-13%	-30%	14µM*
O=C(/C(C=Nc1ccc(F)cc1)=C(/O)c1ccco1)C(F)(F)F	1%	u	21%	-2%	u	40µM*
CCOc1ccc(CNC(=O)c2c(C)nn(-c3ccc(F)cc3)c2-n2cccc2)cc1	-2%	-1%	71%	x	3%	u
CC1=Nc2cc([N+](=O)[O-])ccc2NC(C)(C)C1	-2%	u	-7%	-6%	u	32µM*
CC(N=Cc1cccc(O)c1O)c1ccccc1 (stereo not given)	8%	50µM*	u	x	45µM*	1.3µM*
CCc1ccccc1NC(=O)c1ccc2c(c1)CCCN2S(C)(=O)=O	-2%	3%	15%	x	-13%	-14%[59 µM]
COc1ccc(C(=O)OCC(=O)c2ccc(S(=O)(=O)N3CCCCC3)cc2)c(OC)c1	-9%	10%	41%	-1%	-10%	u
Cc1cnc(NC(=O)NCC2CCCC(CNC(=O)Nc3ncc(C)s3)C2)s1 (stereo not given)	1%	32µM*	-19%	x	u	u
COc1cccc(/C=N/Nc2nc3ccccc3[nH]2)c1OC	u	-36%	23%	-25%	-23%	x
SMILES	GLS inhibitor	BAZ2B inh	HP1b binding inh	L3MBTL1 block	JMJD2A Tudor	G9a block
Cc1ccc(NC(=O)c2cccc(C(=O)Nc3ccc(C)c(C)c3)n2)cc1C	0%	2%	-6%	x	22µM*	67%
COc1ccc(Nc2nc(NN)nc(Nc3ccc(OC)cc3)n2)cc1	8%	25µM*	15%	u	45µM*	-1%
CCOC(=O)c1ccc(-n2c(=S)sc3c(=O)[nH]c(C)nc32)cc1	-18%	-4%	-39%	-2%	u	1.8µM*
CCN1/C(=C/C=C/c2sc3ccccc3[n+]2CC)Sc2ccccc21	9%	14µM*	26%	28µM*	-1%	u
CC(=O)N1CCc2cc(C(=O)CN3CCC(C)CC3)ccc21	-9%	-4%	39%	6%	-21%	18µM*
Cc1ccc(NC(=O)CSc2nc3nccnc3c(=O)n2CCc2c[nH]c3ccccc23)cc1	2%	u	28%	x	-9%	-31%[59 µM]
COc1ccccc1N1C(=O)C2C(c3ccc(F)cc3)NN(C(=O)c3ccc(C)cc3)C2C1=O (stereo not given)	6%	u	21%	-4%	-16%	-36%
COc1ccccc1/C=C/C=c1\sc2nc(=O)c(Cc3ccccc3)nn2c1=O	2%	45µM*	-22%	x	56µM*	x
Nc1nc(Nc2ccc(Cl)cc2)nc(NCCO)c1[N+](=O)[O-]	0%	u	14%	x	-1%	50µM*
CNCCCCOc1ccccc1-c1ccccc1	10%	56µM*	u	-17%	0.63µM*	u
COCCCn1c(Cc2csc(Nc3ccccc3)n2)nnc1SCC(N)=O	-9%	56µM*	-19%	-13%	u	6.3µM*
CSc1ncc2c(n1)-c1ccccc1N(Cc1ccccc1C)S2(=O)=O	-7%	0%	79%	x	50%	23%[59 µM]
O=C(Oc1c(CN2CCOCC2)cc(Cl)c2cccnc12)c1ccc(F)cc1	-8%	20µM*	-2%	u	22µM*	7%[59 µM]
O=C(C1CC1)N1CCc2cc(Br)cc(S(=O)(=O)NCc3ccccn3)c21	-9%	8%	23%	x	2.8µM*	-47%[12.7 µM]
Cc1ccccc1NS(=O)(=O)c1nnc(NC(=O)c2ccco2)s1	9%	-39%	u	x	u	u
NNC(=O)c1cncn1-c1ccc(F)cc1	-2%	50µM*	57%	-1%	u	0%
O=C(Nc1cc(F)ccc1F)C1CCN(C(=O)c2cnn(-c3ccccc3)c2-n2cccc2)CC1	0%	-5%	36%	x	-11%	-4%[59 µM]
C/C=C/c1ccc(OCCOc2ccc(C=O)cc2)c(OC)c1	-1%	10%	58%	16%	14%	57%[59 µM]
CN(C)CCN(C(=O)c1ccc2ccccc2c1)c1nc2c(F)cccc2s1	-1%	-37%[57.1 µM]	1%	x	u	40µM*
C/C(=N\NC(=O)c1cccc(S(=O)(=O)N2CCOCC2)c1)c1ccc(C#N)cc1	9%	u	14%	x	-15%	40µM*
